Measured values published in PubChem BioAssay AID623980 (National Center for Advancing Translational Sciences (NCATS), 2012).
This is one part of the list. Calls of active or inactive are those of the source. Calls come from the whole dose curve; as a rule, active = well fitted curve in the direction sought with a large enough effect; inactive = no such curve, though single readings can be large or run the other way.

assay: qHTS for Inhibitors of mutant isocitrate dehydrogenase 1 (IDH1): Cherrypicks Autofluorescence Interference; settings: Resorufin detection reagent fluorescence interference, cell-free; series mostly up to 51.2 µM
Excerpt: Readout Interference Assay for Inhibitors of IDH1 R132H and WT IDH1 Malignant glioblastomas (WHO grade IV), including primary and secondary glioblastomas, are among the most lethal with a median survival of one year, and unfortunately they are also the most prevalent type of brain tumors. By and large the standard of care of gliomas remains the use of the oral alkylating agent temozolomide and radiotherapy following surgical tumor resection. There is an urgent unmet medical need for novel therapeutics for gliomas. IDH mutations occur in up to 70% of grade II-IV secondary glioblastomas, and IDH1 R132H is the most prevalent mutation. […] Wild-type (WT) IDH1 catalyzes the conversion of isocitrate to a-ketoglutarate with the concomitant reduction of NADP+ to NADPH. In contrast, IDH1 R132H catalyzes the conversion of -ketoglutarate to 2-hydroxyglutarate (2-HG) with the concomitant oxidation of NADPH to NADP+ [5]. Recently, a second significant advancement for the field was the finding that IDH is an oncogene, and that its metabolic product 2-HG may contribute to the pathogenesis of IDH-mutated cancers. […] Although this link to cancer is tantalizing, the direct evidence of how 2-HG drives pathogenesis of gliomas and AML remains a subject of further research. The goal of this detection interference assay is to identify whether the potential small-molecule inhibitors of IDH1 R132H or WT IDH1 confound the fluorescence readout by interfering with the detection reagent. Inhibition of the detection reagent would lead to a decrease in observed fluorescence of the product resorufin relative to the DMSO control. Compounds were screened as concentration-titration series that ranged from 76 uM to 0.15 uM. NIH Molecular Libraries Probe Production Network [MLPCN] NIH Chemical Genomics Center [NCGC] MLSCN Grant: R03 DA032129 PI Name: Dr. Lenny Dang
Detection reagent buffer was dispensed into black, solid 1536-well plates at 9 microL/well in 20 mM Tris buffer, pH 7.5, containing final concentrations of 10 mM MgCl2, 20 mM NaCl, 0.05% BSA, 2 mM beta-ME, 0.008 mM NADPH, 1 mM alpha-ketoglutarate, and 0.008 mM resorufin. Then, 23 nL of compounds or DMSO were delivered to each well using a pin tool. The fluorescence intensity was monitored on an Envision plate reader at 590 nm (Ex 540, Em 590, bodipy mirror, 10 flashes). The %Activity was determined from the corrected fluorescence values. Resorufin at 0x was included to normalize %Activity of identified inhibitors; 0x resorufin values corresponded to 100%Activity (full inhibition), while 1x resorufin values were used to normalize 0%Activity (no inhibition). Concentration-response curves were fitted to the signals arising from the resulting fluorescence. The concentration-response curves were then classified based on curve quality (r2), response magnitude and degree of measured activity, and compounds were subsequently categorized based on their curve class. […] Keywords: Isocitrate dehydrogenase, IDH1, IDH1 R132H, 2-HG, 2-hydroxyglutarate, AML, glioma, MLSMR, MLPCN, NIH Roadmap, qHTS, NCGC

outcome, inactive:
Cc1ccc2nc(N3C(=O)C(O)=C(C(=O)c4ccco4)C3c3cccc(O)c3)sc2c1 (centres undefined), N#CC1=C(N)C(C#N)(C#N)[C@H](c2ccsc2)[C@H]2COCC=C12, CCCc1[nH]nc2c1C(c1ccc(OC)c(Cn3nc(C)c(Br)c3C)c1)C(C#N)=C(N)O2 (centres undefined), COC(=O)c1ccc(-c2c(-c3ccccc3)ncc3cc(OC)c(OC)cc23)cc1, CCCc1nc2c(c(=O)c3ccccc3n2C)c(=O)n1C1CCCCCC1, COc1ccc(Cl)cc1-n1c(=S)sc2c(=O)n(-c3ccc(F)cc3)c(SCC(=O)O)nc21, C(=N/Nc1cc(N2CCOCC2)nc(N2CCOCC2)n1)/c1ccccc1, CC(C)N(C(=O)CSc1nc(COc2ccccc2)nc2ccccc12)C(C)C, CCCCC(=O)NC(c1ccc(OC)c(OC)c1)c1ccc2cccnc2c1O (centres undefined), Cn1c(COc2ccc(Cl)cc2)nc2ccccc2c1=O, CCC(C)(C)NC(=O)C(c1cccn1C)N(Cc1ccc(C)cc1)C(=O)Cn1nnc2ccccc21 (centres undefined), COc1cc2c(-c3ccc4c(c3)OCO4)c(-c3ccsc3)oc(=O)c2cc1OC, CC(C)Nc1nc(N(c2ccccc2)c2ccccc2)nc(-n2ccnc2)n1, Cc1ccc(-c2nn(-c3ccccc3)cc2/C=C2\SC(=S)N(CCCCCC(=O)O)C2=O)o1, COC(=O)c1cccc(N(C(=O)c2ccco2)C(C(=O)NC2CCCC2)c2ccco2)c1 (centres undefined), Cc1nc(C)c(C(=O)N(c2ccc(C)c(C)c2)C(C(=O)NCc2ccco2)c2ccccc2)s1 (centres undefined), CCSc1nc2sc3c(c2c(=O)n1-c1ccc(C)cc1)CCN(C)C3, COc1ccc(/C=N/Nc2cc(N3CCOCC3)nc(C)n2)c(OC)c1, CCCCOc1ccc(CN2C(=O)C(=O)c3cc(Br)cc(C)c32)cc1OC, CCOC(=O)c1ccc(N2C(=O)c3n[nH]c(-c4ccco4)c3C2c2ccc(O)cc2)cc1 (centres undefined), COc1cc(/C=C2/SC(=S)N(Cc3ccccc3)C2=O)cc(OC)c1O, Cc1nc(-c2ccc(Cl)cc2)sc1C(=O)CBr, Cc1cccc(N(C(=O)Cc2cccs2)C(C(=O)NC2CCCC2)c2ccsc2)c1 (centres undefined), CCCNc1ncnc2c1c(-c1ccccc1)cn2-c1ccc(OCC)cc1, COc1ccc(C(CCN(Cc2ccc(OC)c(OC)c2)C(=O)CCl)c2ccccc2)cc1 (centres undefined), CCOC(=O)c1oc2c(CN3CCN(CCO)CC3)c(O)c(CC)cc2c(=O)c1-c1nc2ccccc2s1, Cc1ccc(Nc2nc(CSc3nnc(-c4ccncc4)n3-c3ccccc3C)cs2)cc1, COc1ccc(/C=C2/SC(=O)N(CCCCCC(=O)Nc3ccccc3C(=O)O)C2=S)cc1, COc1ccc(C(C(=O)NC2CCCCC2)N(C(=O)c2snc(C(N)=O)c2N)c2ccccc2OC)cc1 (centres undefined), O=C1c2cccc3cccc(c23)C(=O)N1CCCCCc1n[nH]c(=S)o1, CC(C)(C)c1ccc(S(=O)(=O)Nc2ccc(O)c(Sc3nc4ccccc4s3)c2)cc1, COc1cc(/C=C2/C(=O)ON=C2C)ccc1OCc1ccccc1F, CCCOc1ccc(C2c3c(-c4ccccc4O)n[nH]c3C(=O)N2Cc2cccnc2)cc1 (centres undefined), O=C(NC(Nc1nc2ccc([N+](=O)[O-])cc2s1)(C(F)(F)F)C(F)(F)F)c1ccccc1
